# Test results published in PubChem BioAssay (Tox21).
# “And” between values parts separate entries of the source, which are not always exact repeats. Identical values can stand only once. Results filed as inconclusive are left out. The source holds several records for some structures; these can differ, active in one and inactive in another. The source made the active and inactive calls. The call rests on the fitted dose curve; in most records, active means well fitted cell-killing curve with a large enough effect in the repeat runs; inconclusive means weak or mixed curves, or effect the other way; inactive means no such curve, though single readings can be large or run the other way.
# Experiment: qHTS assay for identifying genotoxic compounds that show differential cytotoxicity against isogenic chicken DT40 cell lines with known DNA damage response pathways - wild type cell line (AID 743012); further: nearly all actives have a fitted effect of over 60% in size
# Conditions: DT40 wild type chicken cells viability, CellTiter-Glo, 40 h; series mostly up to 68.4 µM; activity change, negative = cytotoxicity: at the top concentration
# Description: U.S. Tox21 Program National Center for Advancing Translational Sciences [NCATS] NIH Chemical Genomics Center [NCGC] U.S. Environmental Protection Agency [EPA] National Institutes of Environmental Health Sciences [NIEHS] National Toxicology Program [NTP] U.S. Food and Drug Administration [FDA] Tox21 Assay Overview: DNA repair pathways play a critical role in cellular homeostasis by repairing DNA damage induced by endogenous processes and xenobiotics. Isogenic chicken DT40 cell lines deficient in different DNA repair pathways can be used to identify genotoxic compounds and aid in characterizing the nature of the DNA damage induced. Two DNA repair-deficient cell lines with disrupted genes, Rad54/Ku70 or Rev3, were used to screen the Tox21 10K compound library. Possible genotoxicity was based on the presence of a significant increase in cytotoxicity in one or more of the DNA repair-deficient cell lines compared to that observed in the parental DNA repair-proficient cell line. CellTiter Glo viability assay (Promega, Madison, WI) was used to measure cell viability in these cells after compound treatment. This assay includes the data from the wild type cell line.
# Tox21 Assay Protocol Summary: 300 DT40 wild type cells in 5 uL/well were dispensed into white, solid-bottom 1536-well plates using a Multidrop Combi (ThermoFisher Scientific, Waltham, MA) dispenser. After the assay plates were incubated at 37 C/5% CO2 for approximately 0.5 hour, 23 nL of compounds dissolved in DMSO, positive controls or DMSO only was transferred into the assay plate by a pintool work station (Kalypsys, San Diego, CA). The assay plates were incubated at 37 C/5% CO2 for 40 hours. After 5 uL per well of CellTiter-Glo reagent was added into each well of the assay plates, the plates were incubated for 30 min at room temperature and the luminescence intensity of the plates was measured using a ViewLux (PerkinElmer, Shelton, CT) plate reader.
# On the % scale 0 is the no-effect control and ±100 the full control effect; potency means the concentration at half of the fitted maximal effect.
SMILES,Potency,"activity change, negative = cytotoxicity"
CC(C)(C)c1ccc(C(=O)CCCN2CCC(OC(c3ccccc3)c3ccccc3)CC2)cc1,4.22 µM (active),–
Cc1c(C)c2c(c(C)c1O)CCC(C)(COc1ccc(CC3SC(=O)NC3=O)cc1)O2 (stereo not given),10.6 µM (active) and 17.2 µM (active),–
O=C(Nc1cccc(Cl)c1)OCC#CCCl,24.3 µM (active),–
On1ccccc1=S,0.215 µM (active),–
CCOC(=O)/C=C(C)/C=C/C=C(C)/C=C/c1c(C)cc(OC)c(C)c1C,9.44 µM (active),–
Cc1cc(C2CCCCC2)n(O)c(=O)c1,1.43 µM (active),–
NC(=O)NS(=O)(=O)c1ccc(N)cc1,–,9.35% (inactive)
CC1(C)CCC(C)(C)c2cc(C(=O)Nc3ccc(C(=O)O)cc3)ccc21,24.3 µM (active),–
Cc1ccc(O)c(C(C)(C)C)c1,27.3 µM (active) and inactive,–
CNC(=O)c1ccccc1,–,3.66% (inactive)
Clc1ccccc1C(c1ccccc1)(c1ccccc1)n1ccnc1,5.07 µM (active) and 5.45 µM (active),–
COc1ccc(-c2ccc3cc(C(=O)O)ccc3c2)cc1C12CC3CC(CC(C3)C1)C2,–,-4.14% (inactive)
CCCCN1CCCC[C@H]1C(=O)Nc1c(C)cccc1C,–,-19.8% (inactive)
Clc1ccc2nsnc2c1NC1=NCCN1,–,1.94% (inactive)
Cc1ccc(O)c2ncccc12,2.11 µM (active),–
Cc1cc(O)c2ccccc2c1O,29.8 µM (active),–
[Cl][Au]([Cl])[Cl],13.7 µM (active),–
CCCCCOC(=O)CCCC,–,3.68% (inactive)
O=C1Cc2cc(CCN3CCN(c4nsc5ccccc45)CC3)c(Cl)cc2N1,21.1 µM (active) and 10.6 µM (active),–
Cc1cc2c(cc1C(F)(F)F)N(C(=O)Nc1ccc(Oc3cccnc3C)nc1)CC2,1.24 µM (active),–

SMILES,Potency,"activity change, negative = cytotoxicity"
CCCCCCCCOc1ccccc1C(=O)Nc1ccc(C(=O)OCC[N+](C)(CC)CC)cc1,11.9 µM (active),–
C/C=C1/C(=O)C[C@H]2[C@@H]3CCC4=CC(=O)CC[C@]4(C)[C@H]3CC[C@]12C,21.6 µM (active),–
Cc1cc(O)c(C(C)(C)C)cc1Sc1cc(C(C)(C)C)c(O)cc1C,21.6 µM (active),–
C=CC(=O)OCC(CO)(COCC(COC(=O)C=C)(COC(=O)C=C)COC(=O)C=C)COC(=O)C=C,0.34 µM (active),–
Oc1ccc(Cl)cc1Sc1cc(Cl)ccc1O,10.6 µM (active) and 30.6 µM (active),–
O=C(OCC1CO1)C1CCCCC1C(=O)OCC1CO1 (stereo not given),8.64 µM (active),–
CC(NN)c1ccccc1 (stereo not given),–,0.611% (inactive)
CC(C)OC(=O)c1cc2c(OCC(O)CNC(C)(C)C)cccc2[nH]1 (stereo not given),23.7 µM (active),–
Cc1cccc2c1cc1ccc3cccc4ccc2c1c34,–,-15.1% [at 95 µM] (inactive)
O=c1cc(-c2ccc(O)cc2)oc2cc(O)cc(O)c12,27.3 µM (active),–
CCCCCCCCCCC=O,–,-2.48% [at 95 µM] (inactive)
CC1=C(/C=C/C(C)=C/C=C/C(C)=C/C=O)C(C)(C)CCC1,13.6 µM (active),–
CCN(Cc1cccnc1)C(=O)c1cccc(Cl)c1[C@]1(C)C(=O)N(Cc2ccc(OC)cc2OC)c2ccc(Cl)cc21,5.09 µM (active),–
C=CC(=O)OCC(CO)(COC(=O)C=C)COC(=O)C=C,1.73 µM (active) and 2.17 µM (active),–
CC(C)(C)C(=O)OCOC(=O)[C@@H]1N2C(=O)[C@@H](NC(=O)[C@H](N)c3ccccc3)[C@H]2SC1(C)C,–,12.6% [at 31.4 µM] (inactive)
COc1cc(-c2nc(NC(=O)c3cc4cc(C)cc(C)c4n3CC(=O)O)sc2CCC2CCCCC2)c(OC)cc1Cl,35.3 µM (active),–
CCCC(C)c1ccccc1O (stereo not given),48.6 µM (active),–
Cc1ccc(-n2nc(C(C)(C)C)cc2NC(=O)Nc2ccc(OCCN3CCOCC3)c3ccccc23)cc1,18.8 µM (active),–
O=C1c2ccccc2Cc2ccccc21,–,16.5% [at 95 µM] (inactive)
O=C(c1ccc(O)cc1O)c1ccc(O)cc1O,–,-8.61% (inactive)
